# Measurements published in PubChem BioAssay.
# Records with an inconclusive call do not appear. The source made the active and inactive calls.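 The calls were made as follows, unless noted: active = normalized viability below 100% at a tested concentration; inactive = the rest.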
# Assays:
# [1] = viability loss in pontine glioma line – cell-based, SU-DIPG-XVII, MIPE5.0, CellTiter-Glo, qHTS, dose response (AID 1347060; cut-off not given, nearly all actives have AC50 up to about 26 µM;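 as to AC50: cells exposed to compound for 48 hours before viability readout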); settings: CellTiter-Glo ATP luminescence
# [2] = viability loss in pontine glioma line – cell-based, SU-DIPG-IV, MIPE4.0, CellTiter-Glo, qHTS, dose response (AID 1347063; cut-off not given, nearly all actives have AC50 up to about 30 µM;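 also: compound exposure lasted 48 hours before the viability readout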); settings: CellTiter-Glo ATP luminescence
# [3] = viability loss in pontine glioma line – cell-based, SU-DIPG-XIII, MIPE5.0, CellTiter-Glo, qHTS, dose response (AID 1347064; cut-off not given, nearly all actives have AC50 up to about 23 µM;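 as to AC50: cells exposed to compound for 48 hours before the viability read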); settings: CellTiter-Glo ATP luminescence
# [4] = viability loss in pontine glioma line – cell-based, SU-DIPG-XXV, MIPE5.0, CellTiter-Glo, qHTS, dose response (AID 1347065; cut-off not given, nearly all actives have AC50 up to about 26 µM;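 also: cells exposed to compound for 48 hours before ATP readout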); settings: CellTiter-Glo ATP luminescence
# [5] = growth inhibition of DIPG cells – cell-based, MIPE4.0 library, CellTiter-Glo luminescence, qHTS (AID 1347066; cut-off not given, nearly all actives have AC50 up to about 30 µM;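 also: cells exposed to compound for 48 hours before readout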); settings: SU-DIPG-VI viability, CellTiter-Glo ATP luminescence
# [6] = JHH-DIPG-1 glioma cell viability, MIPE5.0 library, CellTiter-Glo luminescence, qHTS (AID 1347067; cut-off not given, nearly all actives have AC50 up to about 26 µM;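 also: cells exposed to compound for 48 hours before readout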); settings: JHH-DIPG-1 glioma viability, CellTiter-Glo ATP luminescence
# [7] = growth inhibition of DIPG cells – cell-based, MIPE5.0 library, qHTS (AID 1347068; cut-off not given, nearly all actives have IC50 up to about 30 µM;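 as to IC50: cells exposed to compound for 48 hours before viability readout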); settings: SU-DIPG-XXV viability
# [8] = viability loss with induced miR-34 in A549 – imaging, A549 dox-inducible miR-34, nuclei and caspase counts, primary screen (AID 1347080;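 active = compounds whose cell count with miR-34 switched on is under 0.7 times the count with it off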); settings: A549 miR-34 inducible, Hoechst nuclei count, 48 h
# [9] = MELAS cybrid and Rieske KO viability enhancers – cell-based, MELAS cybrids, Rieske KO mouse fibroblasts, CellTiter-Glo, primary screen (AID 1508586;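 active = mean z-score across replicates of 1.96 or higher in either the MELAS or the Rieske mutant cell line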;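 also: z relative to plate mean and SD of compound and empty wells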); settings: low glucose
# [10] = viability loss in pontine glioma line – cell-based, JHH-DIPG-1, MIPE4.0, CellTiter-Glo, qHTS, dose response (AID 1347062; cut-off not given, nearly all actives have AC50 up to about 27 µM); settings: JHH-DIPG-1 viability, CellTiter-Glo ATP luminescence
# [11] = compounds altering HSF1 focus formation in cells – imaging, Selleck Cancer Library (AID 1347162; in the data active = plate-normalised HSF1 focus index below about 0.46); settings: human cells, HSF1 nuclear foci imaging, at 10 µM; SSMD: measured here: HSF1 foci SSMD mean; cell count: measured here: cell number; plate-normalised HSF1 focus index: stronger effect = lower value
# [12] = drug combination growth inhibition, ovarian cancer – cell-based, oncology-focused library, rucaparib conditional, profiling panel (AID 1508598); settings: patient-derived ovarian cancer cells, CellTiter-Glo viability, 144 h, stronger effect = lower value
# [13] = stronger effect = lower value, cell number ratio, induced over uninduced
# [14] = measured here: relative caspase fold change +Dox/-Dox
# [15] = measured here: total cells with miR-34 induction, stronger effect = lower value
# [16] = measured here: total cells without miR-34 induction
# [17] = MELAS cybrid survival, CellTiter-Glo 48 h, stronger effect = higher value
# [18] = Rieske KO mouse fibroblast survival, CellTiter-Glo 72 h
smiles,measurement,setting,value
CC(C)c1cc(C(C)C)c(CC(=O)NS(=O)(=O)Oc2c(C(C)C)cccc2C(C)C)c(C(C)C)c1,AC50,[1],10.5 µM (active)
same,AC50,[2],20.9 µM (active)
same,AC50,[3],13.2 µM (active)
same,AC50,[4],9.34 µM (active)
same,AC50,[5],10.5 µM (active)
same,AC50,[6],11.8 µM (active)
same,IC50,[7],8.33 µM (active)
same,fold change,[8]; [13],0.956 (inactive)
same,fold change,[8]; [14],0.65
same,cell count,[8]; [15],5000
same,cell count,[8]; [16],5220
same,z-score,[9]; [17],-0.406 (inactive)
same,z-score,[9]; [18],0.969
COc1cc(C(C)C)c(Oc2cnc(NC(CO)CO)nc2N)cc1I,outcome,[1],inactive
same,AC50,[2],14.8 µM (active)
same,outcome,[3],inactive
same,outcome,[4],inactive
same,outcome,[5],inactive
same,outcome,[6],inactive
same,outcome,[7],inactive
CNC(=O)c1cccc(-c2ccc3c(N4CCOC[C@@H]4C)nc(N4CCOC[C@@H]4C)nc3n2)c1,AC50,[1],1.32 µM (active)
same,AC50,[2],0.0209 µM (active)
same,AC50,[3],0.118 µM (active)
same,AC50,[4],0.372 µM (active)
Cc1ncc(-c2ccnc(Nc3ccc(S(C)(=O)=O)cc3)n2)n1C(C)C,AC50,[1],5.25 µM (active)
same,AC50,[2],2.35 µM (active)
same,AC50,[3],3.72 µM (active)
same,AC50,[4],4.68 µM (active)
same,AC50,[6],4.68 µM (active)
same,IC50,[7],2.95 µM (active)
same,fold change,[8]; [13],0.998 (inactive)
same,fold change,[8]; [14],1.12
same,cell count,[8]; [15],1780
same,cell count,[8]; [16],1790
same,z-score,[9]; [17],1.7 (inactive)
same,z-score,[9]; [18],-2.84
Clc1ccc(COC(Cn2ccnc2)c2ccc(Cl)cc2Cl)c(Cl)c1 (stereo unspecified),AC50,[1],26.3 µM (active)
same,outcome,[10],inactive
same,AC50,[4],23.5 µM (active)
same,AC50,[6],20.9 µM (active)
COc1ccccc1[C@H](c1cccc2ccccc12)[C@@](C)(C#N)C(=O)N1CCC(c2cccc(C(F)(F)F)c2)CC1,outcome,[1],inactive
same,AC50,[2],3.32 µM (active)
same,outcome,[3],inactive
same,outcome,[4],inactive
same,outcome,[5],inactive
same,outcome,[6],inactive
same,outcome,[7],inactive
CC(=O)O/N=C1/C(c2c(O)[nH]c3cc(Br)ccc23)=Nc2ccccc21,AC50,[1],8.33 µM (active)
same,AC50,[2],1.48 µM (active)
same,AC50,[3],20.9 µM (active)
same,AC50,[4],7.42 µM (active)
same,AC50,[6],29.5 µM (active)
same,IC50,[7],9.34 µM (active)
O=C(Nc1ccccc1-c1cn2c(CN3CCNCC3)csc2n1)c1cnc2ccccc2n1,AC50,[1],9.34 µM (active)
same,AC50,[2],8.33 µM (active)
same,AC50,[3],2.09 µM (active)
same,AC50,[4],3.32 µM (active)
same,AC50,[5],10.5 µM (active)
same,AC50,[6],3.72 µM (active)
same,IC50,[7],10.5 µM (active)
same,fold change,[8]; [13],0.907 (inactive)
same,fold change,[8]; [14],0.998
same,cell count,[8]; [15],6250
same,cell count,[8]; [16],6890
same,SSMD,[11],-4.31
same,cell count,[11],6160
same,plate-normalised HSF1 focus index,[11],0.795 (inactive)
same,z-score,[9]; [17],-0.642 (inactive)
same,z-score,[9]; [18],0.327
same,viability,"[12]; at 0.000305 µM, OCI-C5x cells, with rucaparib 10 µM, 100% = cells with rucaparib alone",102% (inactive)
same,viability,"[12]; at 0.000305 µM, OCI-C5x cells, without rucaparib",114% (inactive)
same,viability,"[12]; at 0.000305 µM, OCI-P5x cells, with rucaparib 20 µM, 100% = cells with rucaparib alone",123% (inactive)
same,viability,"[12]; at 0.000305 µM, OCI-P5x cells, without rucaparib",115% (inactive)
same,viability,"[12]; at 0.00122 µM, OCI-C5x cells, with rucaparib 10 µM, 100% = cells with rucaparib alone",101% (inactive)
same,viability,"[12]; at 0.00122 µM, OCI-C5x cells, without rucaparib",106% (inactive)
same,viability,"[12]; at 0.00122 µM, OCI-P5x cells, with rucaparib 20 µM, 100% = cells with rucaparib alone",117% (inactive)
same,viability,"[12]; at 0.00122 µM, OCI-P5x cells, without rucaparib",116% (inactive)
same,viability,"[12]; at 0.00488 µM, OCI-C5x cells, with rucaparib 10 µM, 100% = cells with rucaparib alone",106% (inactive)
same,viability,"[12]; at 0.00488 µM, OCI-C5x cells, without rucaparib",110% (inactive)
same,viability,"[12]; at 0.00488 µM, OCI-P5x cells, with rucaparib 20 µM, 100% = cells with rucaparib alone",111% (inactive)
same,viability,"[12]; at 0.00488 µM, OCI-P5x cells, without rucaparib",114% (inactive)
same,viability,"[12]; at 0.0195 µM, OCI-C5x cells, with rucaparib 10 µM, 100% = cells with rucaparib alone",113% (inactive)
same,viability,"[12]; at 0.0195 µM, OCI-C5x cells, without rucaparib",116% (inactive)
same,viability,"[12]; at 0.0195 µM, OCI-P5x cells, with rucaparib 20 µM, 100% = cells with rucaparib alone",111% (inactive)
same,viability,"[12]; at 0.0195 µM, OCI-P5x cells, without rucaparib",114% (inactive)
same,viability,"[12]; at 0.0781 µM, OCI-C5x cells, with rucaparib 10 µM, 100% = cells with rucaparib alone",113% (inactive)
same,viability,"[12]; at 0.0781 µM, OCI-C5x cells, without rucaparib",110% (inactive)
same,viability,"[12]; at 0.0781 µM, OCI-P5x cells, with rucaparib 20 µM, 100% = cells with rucaparib alone",110% (inactive)
same,viability,"[12]; at 0.0781 µM, OCI-P5x cells, without rucaparib",110% (inactive)
same,viability,"[12]; at 0.313 µM, OCI-C5x cells, with rucaparib 10 µM, 100% = cells with rucaparib alone",110% (inactive)
same,viability,"[12]; at 0.313 µM, OCI-C5x cells, without rucaparib",108% (inactive)
same,viability,"[12]; at 0.313 µM, OCI-P5x cells, with rucaparib 20 µM, 100% = cells with rucaparib alone",113% (inactive)
same,viability,"[12]; at 0.313 µM, OCI-P5x cells, without rucaparib",107% (inactive)
same,viability,"[12]; at 1.25 µM, OCI-C5x cells, with rucaparib 10 µM, 100% = cells with rucaparib alone",131% (inactive)
same,viability,"[12]; at 1.25 µM, OCI-C5x cells, without rucaparib",120% (inactive)
same,viability,"[12]; at 1.25 µM, OCI-P5x cells, with rucaparib 20 µM, 100% = cells with rucaparib alone",68.8% (active)
same,viability,"[12]; at 1.25 µM, OCI-P5x cells, without rucaparib",89.6% (active)
same,viability,"[12]; at 5 µM, OCI-C5x cells, with rucaparib 10 µM, 100% = cells with rucaparib alone",1.3% (active)
same,viability,"[12]; at 5 µM, OCI-C5x cells, without rucaparib",1.45% (active)
same,viability,"[12]; at 5 µM, OCI-P5x cells, with rucaparib 20 µM, 100% = cells with rucaparib alone",0.727% (active)
same,viability,"[12]; at 5 µM, OCI-P5x cells, without rucaparib",0.751% (active)
